Screening data (PubChem BioAssay)
Sampled rows, rich in hits. Any-hit rate of the full collection: about 3.1%.
Nrf2 ARE act – qHTS of Nrf2 Activators | AREc32 ARE-luciferase reporter (MCF7-derived line), luminescence, 24 h | Potency, µM (top dose mostly 46.1 µM), actives largely listed as activators | hit rate 0.31% among 410,000 | AID 624171, 2012; further: nearly all actives have a fitted effect of over 65% in size
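Reporter line AREc32 (ARE-Fluc), seeded overnight in OPTI-MEM with 5% FBS; compound pin-transferred, 24 hr at 37 deg C, 5% CO2; luminescent read-out.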
ELG1 repair inh – qHTS screen for small molecules that inhibit ELG1-dependent DNA repair in human embryonic kidney (HEK293T) cells expressing luciferase-tagged ELG1 | AID 504467, 2011 | hit rate 2.3% among 330,000 | HEK293T ELG1-luciferase reporter, luminescence, 16 h; DNA damage induced by 5-fluorouridine | Potency, µM (highest dose often 46.1 µM), actives largely listed as inhibitors; further: nearly all actives have a fitted effect of over 55% in size
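Step one: seed 2,000 cells per well. Step two: pin-transfer compound or DMSO alongside 5-fluorouridine. Step three: incubate 16 hr, 37 °C, 5% CO2. Step four: add ONE-Glo, wait 30 min, read luminescence.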
IL2 activator – qHTS of IL-2 Activators; IL-2 activation reporter assay, cell-based qHTS; stimulated with anti-CD3/CD4/CD28 beads; in transgenic mouse T cells; activation, % (series mostly up to about 46 µM); hit rate 0.065% among 360,000; in the data active means activation above about 50%; inconclusive means mostly about 30% to 49%
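Readout: EGFP and DsRed signals by fluorescent plate cytometry. Unstimulated transgenic mouse T cells received compound 60 min before antibody-bead stimulation, then incubated 18 h at 37 degrees C.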
BRCA1 expr act – qHTS Assay to Identify Small Molecule Activators of BRCA1 Expression | hit rate 1.1% among 380,000 | MCF7-BRCA1-FFLuc reporter, luminescence, 48 h; response scale: scaled: vehicle 0%, 10 µM genistein 100% | AID 624202, 2012 | Potency, µM (series often up to 46.1 µM), hits mostly activators; further: nearly all actives have a fitted effect of over 80% in size
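Cells: MCF7-BRCA1-FFLuc, 2000/well. Exposure: 48 h, 37 °C, 5% CO2. Read: luminescence, 15 min post-substrate. Controls: genistein 10 microM (maximal activation), DMSO (neutral).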
Numbers stand for hits; – = inactive; ? = inconclusive; · = not tested or not shown; [ ] = remark or other dose. Unless noted, the call rests on the fitted dose curve; in most records, active means well fitted curve in the direction sought with a large enough effect; inconclusive means small, poorly fitted or top-dose-only effect, or another doubt; inactive means no such curve, though single readings can be large; an effect the other way counts as inactive or inconclusive.

SMILES | Nrf2 ARE act | ELG1 repair inh | IL2 activator | BRCA1 expr act
NC(=O)C1CCN(C(=O)CSc2nc3ccccc3o2)CC1 | – | – | – | –
Cc1nc(-c2ccc(S(=O)(=O)NCC3CCN(C(=O)OC(C)(C)C)CC3)s2)cs1 | – | 21µM | – | –
C1=C(CCNc2ncnc3nc[nH]c23)CCCC1 | – | ? | – | 6.3µM
COc1ccc(CCC(=O)NO)cc1 | · | · | · | –
CC1CCC(NC(=O)c2cccc(S(=O)(=O)N3CCN(C)CC3)c2)CC1 (centres undefined) | – | ? | – | –
Cc1nn(C)c(C)c1CNC(=O)Nc1ccc2c(c1)OCO2 | – | ? | – | ?
CSCC[C@@H](C(=O)NCCCCCCCCCCC(=O)N1CCN(C(=O)OC(C)(C)C)CC1)n1cc(CCO)nn1 | – | 18µM | – | –
O=C(CSCc1cccc(F)c1)NCc1ccccc1 | – | ? | – | 11µM
Cc1ccsc1C(=O)OCC(=O)N1CCc2ccccc2C1 | – | ? | – | 7.9µM
CCCCCn1c(=O)c(-c2nc3ccccc3[nH]2)c(O)c2ccccc21 | – | 7.3µM | – | –
O=c1c2sc3ccccc3c2n(Cc2ccccc2F)c(=O)n1Cc1ccccc1 | – | · | · | –
COc1ccccc1OCc1cc(C(=O)N2CCN(C)C(c3ccccc3)C2)no1 (centres undefined) | – | ? | – | 10µM
CC(=O)Nc1ccc(NS(=O)(=O)c2c(C(=O)N3CCC(C)CC3)c(C)n(C)c2C)cc1 | – | · | · | ·
Cc1ccc(C(=O)NC2CCCCCCC2)cc1S(=O)(=O)N1CCOCC1 | – | ? | – | 10µM
O=[N+]([O-])c1cc(Cl)cc(/C=N/NC(=S)Nc2ccc(S(=O)(=O)N3CCOCC3)cc2)c1O | – | 13µM | – | –
Cc1cc(C)c(C(=O)CSc2nnc(N)s2)cc1C | – | – | – | –
O=C(N/N=C/c1ccc([N+](=O)[O-])o1)c1ccc(NS(=O)(=O)c2cccs2)cc1 | – | 20.6µM | – | –
CCOC(=O)c1c(-c2ccc(-c3ccccc3)cc2)csc1NC(=O)c1cccc(N2C(=O)CCC2=O)c1 | – | 7.3µM | – | –
O=C(Nc1cccc(S(=O)(=O)NCc2ccco2)c1)c1cc(-c2ccc(F)cc2)nc2ccccc12 | – | 15µM | – | –
CNc1cc(CSc2ccc(Cl)cc2)nc(C)n1 | – | ? | – | 5µM
COc1ccc(N=Nc2nc(-c3ccccc3)c(-c3ccccc3)[nH]2)cc1 | – | ? | – | –
Cc1ccc(S(=O)(=O)N2CCOCC2)cc1C(=O)O | – | – | – | –
CC(=O)c1ccc(NC(=O)c2ccc(-c3nc(COc4ccc(C)cc4)c(C)o3)cc2)cc1 | – | · | · | ·
CCOc1cccc(/C=N/Nc2nc(N3CCCC3)nc(N3CCCC3)n2)c1O | – | ? | – | –
CN(C)S(=O)(=O)c1cccc(NC(=O)c2ccccc2OCc2ccc(F)cc2)c1 | – | 20.6µM | – | –
SMILES | Nrf2 ARE act | ELG1 repair inh | IL2 activator | BRCA1 expr act
COc1ccc(C(C(=O)NC2CCCCC2)N(C(=O)CCl)c2ccc(OC)cc2)cc1 (centres undefined) | – | ? | – | –
CCOc1ccc(C(C)NC(=S)NC2CCCCC2)cc1 (centres undefined) | – | ? | – | –
Cc1ccccc1C(=O)Nc1cccc(-c2cn3cccnc3n2)c1 | – | · | · | ·
COc1ccccc1N=c1scc(-c2ccc3c(c2)NC(=O)CO3)n1CC1CCCO1 (centres undefined) | – | 16µM | – | –
CSc1ccc(N/N=C(/C#N)S(=O)(=O)C(C)(C)C)cc1 | – | 18µM | – | –
Cc1ccc(Cn2cc(SCC(=O)Nc3nccs3)c3ccccc32)cc1 | – | ? | – | –
COc1ccc(CCNc2oc(COc3ccccc3F)nc2C#N)cc1OC | – | 23µM | – | –
COc1ccc(-n2nc(C(=O)Nc3ccc(C(C)=O)cc3)nc2-c2ccccc2)cc1 | – | · | · | –
CCn1cc(C(=O)NCc2cccnc2)c(=O)c2cc(F)c(N3CCN(C(=O)c4ccco4)CC3)cc21 | – | 21µM | – | –
C[C@H](CO)N1C[C@H](C)[C@@H](CN(C)S(=O)(=O)c2ccccc2)Oc2ccc(NS(=O)(=O)c3ccccc3)cc2C1=O | – | 23µM | – | –
CCOC(=O)CSc1nc2cc3c(cc2cc1C)OCO3 | – | – | – | –
CN(C)c1ccc(C#Cc2ccc3cc(CCO)oc(=O)c3c2)cc1 | – | ? | – | ?
O=S(=O)(NCCc1nnc2ccc(SCc3cccc(Cl)c3)nn12)c1ccccc1 | – | · | · | ·
O=C(Nc1c(F)cccc1F)c1cnc(N2CCN(c3ccccn3)CC2)c2ccccc12 | – | 18µM | – | –
COc1ccc(C(=O)C[n+]2cc(-c3ccc(OC)cc3)n3c2CCCC3)cc1 | – | 7.3µM | – | –
CN(C1CCCCC1)S(=O)(=O)c1ccc2c(c1)c(=O)c(C(=O)N1CCN(c3ccccc3)CC1)cn2C | – | · | · | ·
Cc1cc(C)c2oc(C(=O)Nc3c(C)n(C)n(-c4ccccc4)c3=O)cc(=O)c2c1 | – | · | · | ·
O=C(CN1CCN(Cc2ccccc2Cl)C1=O)NC1CCCCCC1 | – | ? | – | 11µM
O=c1oc(CCO)cc2ccc(C#Cc3ccsc3)cc12 | 2.5µM | ? | – | –
COc1cccc(N2CC(NC(=O)COc3ccc4ccccc4c3)CC2=O)c1 (centres undefined) | – | · | · | ·
O=C(CCS(=O)(=O)c1cccs1)Nc1ccc(C(=O)NCc2cccs2)cc1 | – | 16µM | – | –
Cc1nc(CSc2ccc(Cl)cc2)cc(NCc2ccccc2)n1 | – | – | – | ?
CCOc1ccc(NC(=O)COc2ccc3c(c2)OCO3)cc1 | – | ? | – | –
CCC(=O)C1CCCN(C(=O)CCc2nnc(-c3ccc(C(C)=O)s3)o2)C1 (centres undefined) | – | ? | – | 13µM
O=C(Nc1nc2c(Cl)cccc2s1)c1ccc(Br)o1 | ? | – | – | –
SMILES | Nrf2 ARE act | ELG1 repair inh | IL2 activator | BRCA1 expr act
Cc1ccc(CNC(=O)c2ccc(Cn3nc(C)c(Cl)c3C)o2)cc1 | – | – | – | –
CCOc1ccc2nc(NC(=O)c3ccc(S(=O)(=O)N4CCOCC4)cc3)sc2c1 | – | – | – | –
CCc1nc(SCc2ccc(Cl)cc2)n[nH]1 | – | ? | – | ?
Cc1ccc(C)c(-c2cc(C(=O)Nc3sc(C)c(C)c3C(N)=O)c3ccccc3n2)c1 | – | 18µM | – | –
Clc1ccccc1OCCN1CCCCC1 | – | – | – | –
CCOC(=O)N1CCC(NC(=O)CS(=O)(=O)Cc2nc(-c3cccc(OC)c3)oc2C)CC1 | – | ? | – | –
Cc1cc(C)c2nc(N3CCCC(C(=O)NCCN4CCOCC4)C3)sc2c1 (centres undefined) | – | ? | – | 2.8µM
CCOC(=O)C1CCN(C(=O)Cn2nc(CC)n3c(cc4occc43)c2=O)CC1 | – | · | · | –
O=C(CSc1nc(-c2ccco2)cc(C(F)(F)F)n1)Nc1ccc(C(=O)N2CCCCC2)cc1 | – | 4.6µM | – | –
